Test results as given in PubChem BioAssay (EPA / NIEHS).
The source made the active and inactive calls. The calls were made as follows: active = hit-call score of the fitted dose curve at least 0.9, where 1 is the maximum; inactive = score below 0.9.

experiment: CCTE_Shafer_MEA_dev_firing_rate_mean: CCTE's Neural Network Formation Assay for Mean Firing Rate, Shafer Lab (AID 2284031);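 as to AC50: curve fitted for loss of firing so AC50 reflects decreased mean firing rate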
Protocol: CCTE_Shafer_MEA_dev assay is conducted using Axion Biosystems 48 well microelectrode array (MEA) plates and Maestro recording system. Each well of the MEA plate contains a grid of 16 microelectrodes embedded in the culture surface. Electrically active cells, such as neurons, can be cultured over the electrodes, and electrical activity in these cells can be recorded extracellularly. The spontaneous firing of neurons is captured from each electrode on a microsecond timescale providing both temporally and spatially precise data. […] The CCTE_Shafer_MEA_dev assay uses primary cultures of rat cortical neurons. Recordings are made on days post-plating 5, 7, 9 and 12. As these cultures mature over time, neural networks develop functional activity and form cohesive networks in which electrical activity can be highly coordinated. CCTE_Shafer_MEA_dev_firing_rate_mean is 1 of 19 assay components of the CCTE_Shafer_MEA_dev assay. It measures the frequency of spikes (action potential firings) as the total number of spikes divided by the length of the recording in a microelectrode array (MEA) using Axion Biosystems Maestro 768 channel amplifier with the AxIS adaptive spike detector. The firing rate is averaged across the active electrodes to report a well-mean value. To collapse across multiple recordings made on days post-plating 5, 7, 9 and 12, the trapezoidal area-under-the-curve of the component is calculated.Data from the assay component CCTE_Shafer_MEA_dev_firing_rate_mean was analyzed into 1 assay endpoint. This assay endpoint, CCTE_Shafer_MEA_dev_firing_rate_mean, was analyzed in the negative analysis fitting direction relative to DMSO as the negative control and baseline of activity. Using a type of functional reporter, gain or loss-of-signal activity can be used to understand electrical activity.
On the day prior to culture, each well was coated thoroughly with 150 uL of 0.05% polyethyleneimine (PEI, Sigma Cat P3143) in 50 mM HEPES (Sigma Cat H7523) at a pH of 8. The plate was incubated at 37C for one hour. PEI was rinsed out with 500 uL of sterile water three times. Plates were stored at 4C until the day of culture. This culture was plated at a seeding density of 1.5 x 10^5 cells/well on a 48-well MEA plate, prepared as described above. Cells were administered via a 25 uL media/laminin ([…]; Sigma Cat L2020-1MG) drop directly onto the microelectrode array, as adding the cells with the laminin results in better attachment than pre-coating with laminin. After 2 hours, an additional 475 uL of cortical media was added and the cells returned to the incubator. Exposure starts at day 0 of plating and is continued over twelve days of network development until the experiment is terminated. Cells are fed with fresh medium on DIV 5 and 9, following the recordings on those days. The entire volume of media in the well is exchanged and any vehicle or compound treatment is renewed. Complete details are found in OP-NHEERL/ISTD/SBB/TJS/2015-03-r0 (available on request, email shafer.tim@epa.gov). Measurement of the electrical activity is non-invasive, and recordings can be made from the same plate over multiple different days of the culture. In cortical neurons, this allows for the measurement of extracellular action potentials over the period during which networks form in the MEA plate.

Row | SMILES | AC50 | outcome
1 | CN(C)CCCn1cc(C2=C(c3c[nH]c4ccccc34)C(=O)NC2=O)c2ccccc21 | 1.97 µM (active) [middle of 4 runs] | 
2 | O=C1CC2(CCCC2)CC(=O)N1CCCCN1CCN(c2ncccn2)CC1 |  | inactive
3 | Brc1cc(Br)c(Oc2cc(Br)c(Br)cc2Br)cc1Br |  | inactive
4 | F |  | inactive
5 | [O]=[V]([OH])([OH])[OH] |  | inactive
6 | CC(=O)N[C@@H](CC(=O)O)C(=O)O |  | inactive
7 | CC(C)c1nn(C(=O)NC(C)(C)C)c(=O)n1N |  | inactive
8 | c1cc2c3c(c1)ccc1cccc(c13)C2 |  | inactive
9 | Cc1[nH]n(C)c(=O)c1C(=O)c1ccc(C(F)(F)F)cc1S(C)(=O)=O |  | inactive
10 | C[C@@H]1CCO[C@H]2Cn3cc(C(=O)NCc4ccc(F)cc4F)c(=O)c(O)c3C(=O)N12 | 2.57 µM (active) | 
11 | C[C@@H]1CC[C@@H](C(C)(C)O)[C@H](O)C1 |  | inactive
12 | CC(CNC(=S)[S-])NC(=S)[S-].[Zn+2] (stereo not drawn) | 6.97 µM (active) | 
13 | CCCCCC=C(C)C(CC)CCO (stereo not drawn) |  | inactive
14 | CC(C)O |  | inactive
15 | BrC1CC(Br)CC(Br)CC(Br)CC(Br)CC(Br)C1 (stereo not drawn) | 8.92 µM (active) | 
16 | c1ccc2c(c1)ccc1c3ccccc3ccc21 |  | inactive
17 | CCc1ccccc1 |  | inactive
18 | CCCCCC(C)(CC)C(=O)NC (stereo not drawn) |  | inactive
